tested on: MCF10A; assay: perturbation Mahalanobis distance of morphological profile vs DMSO controls (Mahalanobis distance (SD units)); higher = stronger morphological change, active = 7 or more; details: screen batch: Batch1_Mahalanobis_Distance; 72 h
Procedure: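 MCF10A cells were seeded onto drugs dispensed acoustically into 384-well plates, using one dose per drug chosen from its human peak plasma concentration, and incubated for 72 h at 37 °C. Cells were stained for DNA, tubulin and mitochondria and imaged; 78 CellProfiler features were extracted, plate-normalised and compared with DMSO wells.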

SMILES | perturbation Mahalanobis distance
C[C@H]1O[C@H](O[C@H]2[C@H](O)[C@@H](O)[C@@H](O[C@H]3[C@H](O)[C@@H](O)C(O)O[C@@H]3CO)O[C@@H]2CO)[C@H](O)[C@@H](O)[C@@H]1N[C@H]1C=C(CO)[C@@H](O)[C@H](O)[C@H]1O (stereo not given in full) [Acarbose] (2.2 µM) | 2.5 (inactive)
CCN(CC)C(=O)/C(C#N)=C/c1cc(O)c(O)c([N+](=O)[O-])c1 [Entacapone] (6.6 µM) | 1.99 (inactive)
S=c1nc[nH]c2nc[nH]c12 [6-Mercaptopurine] (9.9 µM) | 2.97 (inactive)
CCCCN1C[C@H](O)[C@@H](O)[C@H](O)[C@H]1CO [Miglustat] (92.6 µM) | 2.56 (inactive)
CC(C)NCC(O)c1ccc(O)c(O)c1 (stereo not given) [Isoproterenol] (11.8 µM) | 3.12 (inactive)
NC[C@@H]1O[C@H](O[C@H]2[C@@H](O)[C@H](O[C@@H]3[C@@H](O)[C@H](N)C[C@H](N)[C@H]3O[C@H]3O[C@H](CO)[C@@H](O)[C@H](O)[C@H]3N)O[C@@H]2CO)[C@H](N)[C@@H](O)[C@@H]1O [Paromomycin] (332.3 µM) | 4.01 (inactive)
Nc1c2c(nc3ccccc13)CCCC2 [Tacrine] (0.25 µM) | 2.25 (inactive)
COc1ccc2c3c1O[C@H]1C[C@@H](O)C=C[C@@]31CCN(C)C2 [Galantamine] (20 µM) | 2.14 (inactive)
COC(=O)[C@H](c1ccccc1Cl)N1CCc2sccc2C1 [Clopidogrel] (0.12 µM) | 3.1 (inactive)
COC(=O)Nc1nc2ccc(C(=O)c3ccccc3)cc2[nH]1 [Mebendazole] (1.7 µM) | 5.89 (inactive)
COc1cccc2c1C(=O)c1c(O)c3c(c(O)c1C2=O)C[C@@](O)(C(=O)CO)C[C@@H]3O[C@H]1C[C@H](N)[C@H](O)[C@H](C)O1 [Doxorubicin] (0.18 µM) | 11.1 (active)
CCN(CC)C(=S)SSC(=S)N(CC)CC [Disulfiram] (6.7 µM) | 2.16 (inactive)
CCCCNc1cc(C(=O)O)cc(S(N)(=O)=O)c1Oc1ccccc1 [Bumetanide] (1 µM) | 3.62 (inactive)
CCN(CC)CCCC(C)Nc1ccnc2cc(Cl)ccc12 (stereo not given) [Chloroquine] (4.7 µM) | 2.4 (inactive)
Nc1nc(N)c2nc(-c3ccccc3)c(N)nc2n1 [Triamterene] (2 µM) | 3.18 (inactive)
OC[C@H]1O[C@@H](n2cnc3c2NC=NC[C@H]3O)C[C@@H]1O [Pentostatin] (55.9 µM) | 4.44 (inactive)
Nc1nc(Cl)nc2c1ncn2[C@@H]1O[C@H](CO)[C@@H](O)[C@@H]1F [Clofarabine] (7.5 µM) | 10.2 (active)
CN/C(=C\[N+](=O)[O-])NCCSCc1csc(CN(C)C)n1 [Nizatidine] (7.5 µM) | 2.51 (inactive)
Cc1nc(-c2ccc(OCC(C)C)c(C#N)c2)sc1C(=O)O [Febuxostat] (178 µM) | 2.73 (inactive)
CNS(=O)(=O)Cc1ccc2[nH]cc(CCN(C)C)c2c1 [Sumatriptan] (1 µM) | 1.95 (inactive)

same assay, conditions: screen batch: Batch2_Mahalanobis_Distance; 72 h

SMILES | perturbation Mahalanobis distance
C[C@H]1O[C@H](O[C@H]2[C@H](O)[C@@H](O)[C@@H](O[C@H]3[C@H](O)[C@@H](O)C(O)O[C@@H]3CO)O[C@@H]2CO)[C@H](O)[C@@H](O)[C@@H]1N[C@H]1C=C(CO)[C@@H](O)[C@H](O)[C@H]1O (stereo not given in full) [Acarbose] (2.2 µM) | 3.14 (inactive)
CCN(CC)C(=O)/C(C#N)=C/c1cc(O)c(O)c([N+](=O)[O-])c1 [Entacapone] (6.6 µM) | 2.48 (inactive)
S=c1nc[nH]c2nc[nH]c12 [6-Mercaptopurine] (9.9 µM) | 8.34 (active)
CCCCN1C[C@H](O)[C@@H](O)[C@H](O)[C@H]1CO [Miglustat] (92.6 µM) | 3.14 (inactive)
CC(C)NCC(O)c1ccc(O)c(O)c1 (stereo not given) [Isoproterenol] (11.8 µM) | 4.76 (inactive)
Nc1c2c(nc3ccccc13)CCCC2 [Tacrine] (0.25 µM) | 2.5 (inactive)
COc1ccc2c3c1O[C@H]1C[C@@H](O)C=C[C@@]31CCN(C)C2 [Galantamine] (20 µM) | 2.43 (inactive)
COC(=O)[C@H](c1ccccc1Cl)N1CCc2sccc2C1 [Clopidogrel] (0.12 µM) | 2.59 (inactive)
COC(=O)Nc1nc2ccc(C(=O)c3ccccc3)cc2[nH]1 [Mebendazole] (1.7 µM) | 3.69 (inactive)
COc1cccc2c1C(=O)c1c(O)c3c(c(O)c1C2=O)C[C@@](O)(C(=O)CO)C[C@@H]3O[C@H]1C[C@H](N)[C@H](O)[C@H](C)O1 [Doxorubicin] (0.18 µM) | 16.7 (active)
CCN(CC)C(=S)SSC(=S)N(CC)CC [Disulfiram] (6.7 µM) | 3 (inactive)
CCCCNc1cc(C(=O)O)cc(S(N)(=O)=O)c1Oc1ccccc1 [Bumetanide] (1 µM) | 2.57 (inactive)
CCN(CC)CCCC(C)Nc1ccnc2cc(Cl)ccc12 (stereo not given) [Chloroquine] (4.7 µM) | 2.82 (inactive)
Nc1nc(N)c2nc(-c3ccccc3)c(N)nc2n1 [Triamterene] (2 µM) | 4.38 (inactive)
OC[C@H]1O[C@@H](n2cnc3c2NC=NC[C@H]3O)C[C@@H]1O [Pentostatin] (55.9 µM) | 3.34 (inactive)
COc1cc2ncnc(Nc3ccc(F)c(Cl)c3)c2cc1OCCCN1CCOCC1 [Gefitinib] (34.7 µM) | 3.28 (inactive)
Nc1nc(Cl)nc2c1ncn2[C@@H]1O[C@H](CO)[C@@H](O)[C@@H]1F [Clofarabine] (7.5 µM) | 16.5 (active)
CN/C(=C\[N+](=O)[O-])NCCSCc1csc(CN(C)C)n1 [Nizatidine] (7.5 µM) | 2.13 (inactive)
Cc1nc(-c2ccc(OCC(C)C)c(C#N)c2)sc1C(=O)O [Febuxostat] (178 µM) | 3.22 (inactive)
CNS(=O)(=O)Cc1ccc2[nH]cc(CCN(C)C)c2c1 [Sumatriptan] (1 µM) | 3.35 (inactive)

Reference: the supplement of paper PMC6853941
